Source: PubChem
An excerpt weighted towards active compounds, which were near 19% of everything screened.
DT40 TDP1 no CPT – qHTS for Inhibitors of human tyrosyl-DNA phosphodiesterase 1 (TDP1): qHTS in cells in absence of CPT; Potency, µM (top dose mostly 46.2 µM), hits mostly inhibitors; AID 686978, 2013; DT40 Tdp1-/- hTDP1 cells, no CPT, ATP luminescence, 48 h; 15% of 420,000 active; also: nearly all actives have a fitted effect of over 55% in size
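Camptothecin absent (DMSO only). Human TDP1-complemented DT40 knockout cells, 400 cells/well, 37 °C for minimum 48 hr; ATP measured via CellTiter-Glo, 30 min dark incubation, luminescence.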
Giardia kill – Small Molecules that selectively kill Giardia lamblia: qHTS; Giardia lamblia trophozoite viability; AID 540267, 2011; activity change, % at 7.66 µM, hits read low; 0.15% of 340,000 active; in the data active = activity change below about -80%; inconclusive = between about -30% and that limit;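 also: parasites exposed to compound for two days anaerobically before the ATP read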
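Trophozoites 100 cells/well + cpd; 48 hrs, 37 deg C, anaerobic. ATPLite 1-Step added, 15-30 min RT, luminescence read (ATP-based viability).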
TDP1 inh – qHTS Assay for Inhibitors of Tyrosyl-DNA Phosphodiesterase (TDP1); Potency, µM (top dose mostly 130 µM), most hits filed as inhibitors; AID 485290, 2010; recombinant TDP1, AlphaScreen DNA substrate cleavage; 0.28% of 350,000 active; Tyrosyl-DNA phosphodiesterase 1 (Homo sapiens), Q9NUW8; also: nearly all actives have a fitted effect of over 40% in size
Target sequence (Q9NUW8 whole entry, looked up): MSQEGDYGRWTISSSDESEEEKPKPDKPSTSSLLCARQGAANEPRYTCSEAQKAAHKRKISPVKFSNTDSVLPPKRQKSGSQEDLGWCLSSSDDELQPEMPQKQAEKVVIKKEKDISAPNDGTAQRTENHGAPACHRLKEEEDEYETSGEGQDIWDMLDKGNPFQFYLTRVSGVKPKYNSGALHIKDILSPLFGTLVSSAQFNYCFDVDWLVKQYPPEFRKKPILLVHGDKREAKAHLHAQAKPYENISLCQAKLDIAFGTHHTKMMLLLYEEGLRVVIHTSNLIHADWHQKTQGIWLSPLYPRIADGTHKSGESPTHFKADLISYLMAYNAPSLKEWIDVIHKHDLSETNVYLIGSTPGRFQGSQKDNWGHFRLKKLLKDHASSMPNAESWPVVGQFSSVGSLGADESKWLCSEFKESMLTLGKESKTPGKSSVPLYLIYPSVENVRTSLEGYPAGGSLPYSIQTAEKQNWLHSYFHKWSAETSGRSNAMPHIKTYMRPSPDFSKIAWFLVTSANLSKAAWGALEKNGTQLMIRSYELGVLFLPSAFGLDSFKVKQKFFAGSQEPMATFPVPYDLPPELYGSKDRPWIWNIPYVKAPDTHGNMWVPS
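Here, a 5' biotin and 3' phosphotyrosine-FITC DNA oligonucleotide reports Tdp1 activity: intact substrate bridges AlphaScreen beads, while cleavage leaves a 3' phosphate and drops signal. All incubations at room temperature.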
IL-1B inflam inh – qHTS for Inhibitors of Inflammasome Signaling: IL-1-beta AlphaLISA Primary Screen. activity change, % at 57.5 µM. 4.7% of 360,000 active. THP-1 LPS/ATP IL-1B secretion, AlphaLISA, 16 h; hits give low values; in the data active = activity change below about -50%; inconclusive = mostly about -30% to -49%
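Secreted IL-1B measured by AlphaLISA bead assay after 16 h compound exposure of THP-1 cells; compounds (final up to 57.5 uM) added 1 h before LPS (250 ng/mL) and ATP (1.25 mM) stimulation; lower signal means less secretion.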
ELG1 repair inh – qHTS screen for small molecules that inhibit ELG1-dependent DNA repair in human embryonic kidney (HEK293T) cells expressing luciferase-tagged ELG1; HEK293T ELG1-luciferase reporter, luminescence, 16 h; DNA damage induced by 5-fluorouridine; Potency, µM (doses to about 46.1 µM), hits mostly inhibitors; 2.3% of 330,000 active; AID 504467, 2011; also: nearly all actives have a fitted effect of over 55% in size
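Cells (2,000 per well) received 5-fluorouridine plus test compound or DMSO and were incubated 16 hr at 37 °C, 5% CO2. Luciferase activity was read by luminescence 30 min after ONE-Glo addition; signal suppression marked inhibition of damage-induced ELG1 function.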
TDP1 cell CPT – qHTS for Inhibitors of human tyrosyl-DNA phosphodiesterase 1 (TDP1): qHTS in cells in presence of CPT | chicken DT40 Tdp1-/-;hTDP1 cells + 20 nM CPT, ATP luminescence, 48 h | 12% of 420,000 active | Potency, µM (titrated, usually from 46.2 µM), most hits filed as inhibitors; also: nearly all actives have a fitted effect of over 55% in size
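Cell growth measured by CellTiter-Glo luminescence after a minimum 48 h, 37 C compound exposure with 20 nM CPT in Tdp1-knockout DT40 cells stably expressing hTDP1, seeded 400/well; qHTS titration format.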
Hits are given with their value; . = inactive; ? = inconclusive; / = no result given; [ ] = remark or other dose. Unless noted, calls follow the shape of the dose curve; as a rule, active = well fitted curve in the direction sought with a large enough effect; inconclusive = small, poorly fitted or top-dose-only effect, or another doubt; inactive = no such curve, though single readings can be large; an effect the other way counts as inactive or inconclusive.

SMILES | DT40 TDP1 no CPT | Giardia kill | TDP1 inh | IL-1B inflam inh | ELG1 repair inh | TDP1 cell CPT
O=C(CN1CCN(c2cccc(Cl)c2)CC1)NCc1ccccc1 | ? | . | . | . | . | .
CCC/C(O)=C1\C(=O)CC(C)(C)CC1=Nc1ccc(OC)cc1 | 15µM | . | / | . | . | ?
O=C(N/N=C/c1ccccn1)c1cc(-c2ccc(Cl)cc2)nc2ccccc12 | 8.2µM | . | . | -102 | ? | 3.3µM
CC(=O)n1cc(C(C[N+](=O)[O-])SCCN)c2ccccc21 (stereo unspecified) | 5.17µM | . | . | -97.4 | ? | 5.17µM
Nc1nc(Nc2ccccc2)nc(NCc2ccco2)c1[N+](=O)[O-] | ? | . | . | . | ? | ?
Cc1ncc2c(c1CNC(=O)/C=C/c1cccs1)CCN(C(=O)c1ccc3c(c1)OCCO3)C2 | . | / | / | / | / | .[9.04 µM]
O=C1/C(=C/c2ccco2)SC(=S)N1C1CCS(=O)(=O)C1 (stereo unspecified) | 16µM | ? | . | . | . | 15µM
CCC(CC)CN1CCC(CN2C(=O)C(=O)NC[C@@H]2CC(C)C)CC1 | . | / | / | . | / | .
CCc1ccc(C2=C(C)C(N3CCC(C(=O)NCc4ccccc4)CC3)=NS2(=O)=O)cc1 | . | / | . | / | / | .
CCn1c(SCc2cccc(Br)c2)nnc1-c1nonc1NC(C)=O | 23µM | / | . | / | / | 18µM
CN(C)S(=O)(=O)c1cccc(C(=O)N=C2N=C3C=CC(Cl)=CN3Cc3ccccc32)c1 | 16µM | . | / | . | ? | ?
CC(=O)Nc1ccc(NC(=O)c2csnn2)cc1 | . | / | . | / | / | .
COc1ccc(C(C)(C)C)cc1NC(=O)COc1ccc(-c2nnco2)cc1 | ? | . | . | -50 | . | ?
COc1ccc(CCNC(=O)c2cnc3sc(N4CCCC4)nn3c2=O)cc1OC | 23µM | / | . | / | / | ?
CC[C@H](C)[C@H](NC(=O)OCc1ccccc1)C(=O)OCC(=O)Nc1ccc(N2CCOCC2)cc1 | . | . | / | . | . | .
CC1(C(=O)NS(=O)(=O)C2CC2)CCCN(C(=O)c2cccc(C(F)(F)F)c2)C1 (stereo unspecified) | 4.1µM | / | / | . | / | ?
COCCn1c(CN2CCN(C(c3ccccc3)c3ccccc3)CC2)nc2c1c(=O)n(C)c(=O)n2C | 16.4µM | . | / | . | . | ?
COC(=O)c1ccc(Cn2c(O)c(N=O)c3ccccc32)o1 | . | . | . | ? | . | .
O=c1cc(N2CCC(Cc3ccccc3)CC2)[nH]c(=O)n1C1CCCCC1 | 16µM | . | . | . | . | ?
Cc1cccc(C)c1NC(=O)CN1CCN(C/C=C/c2ccccc2)CC1 | ? | / | / | . | / | ?
CCCCn1c(N)c(N(CC)C(=O)CCc2ccccc2)c(=O)[nH]c1=O | . | . | . | . | ? | .
O=C(c1ccco1)N1CCN(C(c2ccc(Cl)cc2)c2nnnn2Cc2ccccc2)CC1 (stereo unspecified) | . | . | . | -51 | ? | .
CN(C(=O)c1ccc(OC2CCN(C(=O)c3cccnc3)CC2)cc1)C1CCCCC1 | ? | . | . | . | . | ?
Cc1ccccc1S(=O)(=O)Cc1ccc(C(=O)NC2CC2)o1 | . | . | . | . | . | .
CCCCc1c(-c2cccc(Br)c2)ncn1CCc1ccccc1OC | 5.8µM | / | / | -72 | / | 5.8µM
SMILES | DT40 TDP1 no CPT | Giardia kill | TDP1 inh | IL-1B inflam inh | ELG1 repair inh | TDP1 cell CPT
CCOC(=O)Cc1csc(NC(=O)c2cc3c(s2)CCCC3)n1 | ? | . | . | . | . | ?
CCOc1ccccc1N(C(=O)c1snc(C(N)=O)c1N)C(CC)C(=O)NC1CCCC1 (stereo unspecified) | . | . | . | . | . | ?
CC(=O)N1CCc2cc(S(=O)(=O)N3CCc4ccccc43)ccc21 | ? | . | . | . | . | 13µM
CCOc1ccc2c(c1)OC1(CCC(C)C1)CC2=O (stereo unspecified) | . | ? | / | . | / | .
O=C(Nc1ccc(Br)cc1)c1ccc(Br)c(S(=O)(=O)N2CCCCC2)c1 | 18µM | / | . | / | / | ?
CCOC(=O)C1=CC[C@@H](c2ccc(OC)cc2)N(S(=O)(=O)c2ccc(C)cc2)[C@H]1CC | 18µM | / | / | . | / | 15µM
O=C(c1cc(-c2cccs2)nc2ccccc12)N1CCN(c2ccccc2)CC1 | ? | . | . | . | ? | ?
CC(C)NC(=O)N1CC[C@@]2(CCCN(C(=O)c3csnn3)C2)C1 | . | / | / | / | / | .
CN(C)c1ccc(C(CNC(=O)c2ccc(C(C)(C)C)cc2)N2CCCC2)cc1 (stereo unspecified) | 7.3µM | / | . | / | / | 13µM
COc1ccc(CC(=O)Nc2cccc(-c3nnc(-c4ccccc4)o3)c2)cc1OC | 2.31µM | . | . | -72.3 | 5.01µM | 5.8µM
FC(F)(F)c1cc(Cl)c2nc(-c3ccco3)c(Cc3ccccc3C(F)(F)F)n2c1 | 14.6µM | / | / | . | / | ?
COc1ccc(CC(=S)N2CCOCC2)cc1 | 18.4µM | . | . | . | . | ?
N/C(Cc1ccc(Cl)cc1)=N\OC(=O)c1ccccc1 | ? | . | . | . | . | ?
CC(=O)N1CCc2c(sc(NC(=O)C3CC3)c2-c2nc3ccccc3s2)C1 | 15µM | . | . | -84 | ? | 16µM
O=C(Nc1nc(-c2cc3ccccc3o2)cs1)c1ccc(S(=O)(=O)N2CCCC2)cc1 | 2.31µM | . | . | . | ? | 16.4µM
C[C@H](c1ccccc1)N1C[C@H](COCc2ccccc2)Oc2cc(N3CC[C@H](O)C3)ccc2S1(=O)=O | ? | / | / | . | / | ?
COC(=O)c1c(N)sc(C(=O)NCCc2ccccc2)c1C | ? | ? | / | . | ? | ?
CN(C)C1=NC[C@H](Cc2ccccc2)N1CCc1cccc(F)c1 | ? | . | . | . | . | ?
CCOc1ccc(NC(=O)CCc2c(C)nc3nc(C)nn3c2C)cc1 | . | / | . | / | / | .
CCOC(=O)c1c(C)[nH]c(C)c1S(=O)(=O)N1CCC(C(=O)NCc2cccc(C)c2)CC1 | . | / | . | / | / | .
COc1cc(NC(=O)c2ccco2)c(OC)cc1NC(=O)CCC(=O)Nc1cc(C)cc(C)c1 | ? | . | . | . | 21µM | ?
O=C(CN1C(=O)NC2(CCc3ccccc32)C1=O)Nc1ccccc1C(F)(F)F (stereo unspecified) | . | . | . | . | . | .
